PubChem BioAssay (NCI)
Compounds without any hit were thinned out: in the full panel of roughly 83,000, 20% have a hit.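 Negative percent growth values reflect cell death: -40 means 40% of the cells present at the start died, and -100 means all died.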 Calls of active or inactive are those of the source. The calls were made as follows: active = growth percent below 10; inactive = the rest.

Key:
Assay in all cases: NCI-60 one-dose screen, 48 h (100 = growth as untreated, 0 = no growth, -100 = all killed)
Conditions in all cases: 10 µM unless noted
HCT-15 colon = tested on: HCT-15 colon
HT29 colon = tested on: HT29 colon
SNB-75 CNS = tested on: SNB-75 CNS
SNB-19 CNS = tested on: SNB-19 CNS
U251 CNS = tested on: U251 CNS
PC-3 prostate = tested on: PC-3 prostate
SK-MEL-5 melanoma = tested on: SK-MEL-5 melanoma
UACC-62 melanoma = tested on: UACC-62 melanoma
SK-MEL-28 melanoma = tested on: SK-MEL-28 melanoma

Measured: growth

CC[C@H](CC[C@@H](C)[C@H]1CC[C@H]2[C@@H]3/C(=C/c4cccnc4)C(=O)C4=CC(=O)CC[C@]4(C)[C@H]3CC[C@]12C)C(C)C
active: U251 CNS 0.689%
inactive: HCT-15 colon 78.9% | HT29 colon 81.4% | SNB-75 CNS 110% | SNB-19 CNS 88.6% | PC-3 prostate 66.7% | SK-MEL-5 melanoma 79.8% | UACC-62 melanoma 76.6% | SK-MEL-28 melanoma 75.7%

COc1ccc2c(c1)C/C(=C\c1cc(-c3ccc4c(c3)OCO4)n[nH]1)C2=O
inactive: HCT-15 colon 90.3% | HT29 colon 127% | SNB-75 CNS 55.1% | SNB-19 CNS 92.5% | U251 CNS 94.8% | PC-3 prostate 71.6% | SK-MEL-5 melanoma 88.5% | UACC-62 melanoma 90.3% | SK-MEL-28 melanoma 104%

COc1ccc(-c2nc3ccccn3c2-c2nc3ccc(Cl)cc3[nH]2)cc1
inactive: HCT-15 colon 89.1% | HT29 colon 83.7% | SNB-75 CNS 67.5% | SNB-19 CNS 96.2% | U251 CNS 92.9% | PC-3 prostate 57.5% | SK-MEL-5 melanoma 83% | UACC-62 melanoma 86.3% | SK-MEL-28 melanoma 101%

CN(C)c1ccc(N)c2ccccc12
active: HCT-15 colon -82.9% | SK-MEL-5 melanoma -99.4% | UACC-62 melanoma -6.64%
inactive: HT29 colon 70.5% | SNB-75 CNS 101% | SNB-19 CNS 66.7% | U251 CNS 64.3% | PC-3 prostate 32.1% | SK-MEL-28 melanoma 56.6%

CC1(C)NCCC[C@]2(C)[C@H]3CC[C@@H]4[C@H]5[C@H](C(=O)/C=C/c6ccccn6)CC[C@]5(CO)CC[C@@]4(C)[C@]3(C)CC[C@@H]12
inactive: SNB-75 CNS 105% | SNB-19 CNS 77.6% | PC-3 prostate 22.2% | SK-MEL-5 melanoma 56.3% | UACC-62 melanoma 72.8% | SK-MEL-28 melanoma 88.3%
active: HCT-15 colon -4.7% | HT29 colon -13.5% | U251 CNS -21.6%

CN1CCN(CCOc2ccc(-c3cnc4c(-c5ccccc5F)cnn4c3)cc2)CC1
inactive: SNB-75 CNS 120% | SNB-19 CNS 69.1% | PC-3 prostate 32.4% | SK-MEL-5 melanoma 35% | SK-MEL-28 melanoma 59.5%
active: HCT-15 colon 3.14% | HT29 colon -38% | U251 CNS 2.35% | UACC-62 melanoma -10.7%

CC(=O)O[C@H]1CC[C@]2(C)[C@H]3C(=O)C=C4[C@@H]5C[C@](C)(C(=O)N6CCCNCC6)CC[C@]5(C)CC[C@@]4(C)[C@]3(C)CC[C@H]2C1(C)C
active: HCT-15 colon -96.5% | HT29 colon -63.5% | SNB-19 CNS 9.77% | U251 CNS -94.5% | PC-3 prostate 6.04% | SK-MEL-28 melanoma -74.5%
inactive: SNB-75 CNS 80.1% | SK-MEL-5 melanoma 90.2% | UACC-62 melanoma 13.7%

O=c1c(CNc2ccc(S(=O)(=O)Nc3ncccn3)cc2)coc2ccccc12
inactive: HCT-15 colon 84.5% | HT29 colon 110% | SNB-75 CNS 79.4% | SNB-19 CNS 94.2% | U251 CNS 93.3% | PC-3 prostate 92.2% | SK-MEL-5 melanoma 95.9% | UACC-62 melanoma 89.8% | SK-MEL-28 melanoma 119%
